According to PubChem BioAssay AID1347076 (National Center for Advancing Translational Sciences (NCATS), 2019):
About 13,000 (3.2%) of roughly 400,000 compounds were called active. Roughly 18% stayed inconclusive and do not appear here. Calls come from the whole dose curve; as a rule, active = well fitted cell-killing curve with a large enough effect; inconclusive = small, poorly fitted or top-dose-only effect, or effect the other way; inactive = flat fitted curve, though single readings scatter. What follows is part of a selection rich in actives, with near analogues and random picks from the rest. Entries that show only a call come without a potency.

Test: qHTS assay for MDR1-selective chemotherapeutics: Primary screen using the drug-selected MDR subline cells KB-V1; note: nearly all actives have a fitted effect of over 60% in size
Conditions: KB-V1 MDR cells viability, CellTiter-Glo, 72 h; series mostly up to 46.1 µM
Summary of the method: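 Potencies derive from concentration-effect curves fitted to normalized luminescence (CellTiter-Glo) of KB-V1 cells treated for 72 h at 37 degrees C in phenol-red-free DMEM containing 10% FBS.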
Potency is the fitted concentration of half-maximal effect.

Compound	Potency
CCOC(=O)c1c(NC(=S)SC)sc(C(=O)N2CCc3ccccc3C2)c1C	inactive
CC(OC(=O)c1cccnc1Cl)C(=O)NC1CCCCC1 (stereo not given)	inactive
COc1cc(C(=O)NCCc2csc3nc(-c4ccccc4C)nn23)cc(OC)c1OC	inactive
CCOC(=O)C1(CCOC)CCN(Cc2ccc(C(=O)OC)cc2)CC1	inactive
OC[C@@H]1CN(C2CCCC2)C[C@H](n2cnc3c(NC4CCC4)ncnc32)O1	inactive
O=C(CCl)NNc1nc(-c2ccccc2)c2cc(Cl)ccc2n1	inactive
CCCOc1ccc(F)cc1-c1cc(C(=O)Nc2ccc(F)cc2)[nH]n1	inactive
O=C(Nc1ccc2c(c1)CCC2)c1cccc(S(=O)(=O)N2CCN(c3ccc(F)cc3)CC2)c1	inactive
CCc1cccc(CC)c1N1C(=O)CC(Sc2ccccc2N)C1=O (stereo not given)	6.51 µM (active)
Cc1nc(CNS(=O)(=O)c2ccc(Oc3ccccc3)cc2)cs1	8.2 µM (active)
S=C(NN=Cc1ccccn1)Nc1ccccn1	inactive
Nc1cccc(-c2cncc(N3CCN(Cc4ccccn4)CC3)n2)c1	inactive
COc1ccccc1N1CCN(C(=O)c2c(-c3c(Cl)cccc3Cl)noc2C)CC1	inactive
C=CCC[C@H](CCCCC)OC(=O)/C=C/[C@H](O)[C@@H](O)C[C@@H](O)CC=C	inactive
Cn1c(=N)n(CC(O)c2ccccc2)c2ccccc21 (stereo not given)	inactive
Cc1csc[n+]1CCC1CCCCC1	inactive
CCOc1cccc(-c2nn3c(-c4ccccn4)nnc3s2)c1	5.17 µM (active)
N#Cc1ccc[n+](CC(=O)c2ccc(F)cc2)c1	inactive
COc1cccc(/C=C/C(=O)Nc2ccc3c(c2)OCCO3)c1	inactive
CC1(C(=O)NS(=O)(=O)C2CC2)CCCN(C(=O)CSc2ccccc2)C1 (stereo not given)	inactive
CC(C)(C)c1ccc(C(=O)Nc2ccc3c(c2)CCCN3C(=O)c2cccs2)cc1	20.6 µM (active)
COc1ccc(CCNc2nc(C)cc(C)n2)cc1OC	inactive

Compound	Potency
O=C(c1cccs1)C1C(c2ccc(Br)cc2)NC(=S)NC1(O)C(F)(F)F (stereo not given)	20.6 µM (active)
COc1cc(NS(=O)(=O)c2ccc(NC(C)=O)cc2)cc(OC)c1	inactive
CCc1ccc2c(c1)NC(=O)C2(C)Cc1ccc(OC(F)(F)F)cc1 (stereo not given)	inactive
COc1ccc(CNC(=O)c2ccc(-c3cccnc3)c3ccoc23)cc1OC	18.4 µM (active)
COc1ccc(C(=O)Nc2ccc(N3CCC(C)CC3)cc2)cc1Br	inactive
CCc1ccccc1OCC(=O)Nc1nnc(C2CC2)s1	inactive
CN1OC[C@@H]2CN(C(=O)c3ccc(-c4ccccc4)cc3)[C@H](c3ccc(-c4cccc(F)c4)cc3)C[C@@H]21	inactive
O=C(Nc1cccc2cccnc12)c1ccc2sc([C@H]3C[C@H](O)[C@@H](CO)O3)nc2c1	inactive
O=C(CNC(=O)c1ccc(Br)o1)Nc1ccccc1	inactive
CCCCCCN1C[C@H](O)[C@@H](n2cc(C3CC3)nn2)C[C@@H]1c1ccc(Cl)cc1	inactive
Nc1nc2c(Br)ccc(Br)c2cc1C(=O)NCCc1ccccc1	inactive
CCOc1ccc2nc(N3CCCC(C(=O)Nc4cc(C)ccc4C)C3)sc2c1 (stereo not given)	inactive
O=NN(CCCl)C(=O)NCCc1cccc[n+]1[O-]	inactive
COc1cccc(C(=O)Nc2ccc3nc4n(c(=O)c3c2)CCCCC4)c1	inactive
CCC(=O)N1CCCC1(C)C(=O)Nc1ccc2c(c1)CCN2C(C)=O (stereo not given)	inactive
CCOC(=O)c1c(C)[nH]c(C)c1C(=O)COC(=O)/C=C/c1cccc([N+](=O)[O-])c1	inactive
COC(=O)C1NN=C(C(=O)c2ccc(Br)cc2)C1c1cccc(Br)c1 (stereo not given)	23.1 µM (active)
COc1ccc(C(=O)OC(C)C(=O)NC2CCCC2)cc1S(=O)(=O)N1CCOCC1 (stereo not given)	inactive
CCOC(=O)c1cn(Cc2cccc(C)c2)nn1	inactive
CCN(CC)CCNC(=O)c1ccc(NC(=O)c2cc(-c3ccncc3)nc3ccccc23)cc1	inactive
COc1ccc(-n2nc3c(c2NC(=O)Cc2cccc(C)c2)CS(=O)C3)cc1 (stereo not given)	inactive
COc1cccc(C(O)c2ncc(-c3ccc4ccccc4c3)[nH]2)c1 (stereo not given)	inactive

Compound	Potency
O=C(c1cnn2c1NC(=C1CC1)C=C2C(F)F)N1CCc2ccccc2C1	inactive
O=[N+]([O-])c1ccc(CN2CC(N3CC=CC3)CS2(=O)=O)cc1 (stereo not given)	inactive
CN[C@H]1C[C@H]2c3cc(Oc4ccccc4C)ccc3CCN2C(=O)[C@H]1[C@H](C)O	inactive
O=C(COC(=O)c1cccc(Cl)c1Cl)NC1CCCCCC1	inactive
O=C(Nc1ccc2c(c1)OCCO2)C1c2ccccc2OCC(=O)N1Cc1ccccn1 (stereo not given)	inactive
CCCNC(=O)c1cc(C2CCCCN2S(=O)(=O)c2ccc(C#N)cc2)on1 (stereo not given)	inactive
Cc1ccc([C@@H]2CC(=O)[C@@H]3CN(S(=O)(=O)c4ccc(C)cc4)[C@H](c4ccccc4F)C[C@@H]3N2S(=O)(=O)c2ccc(Cl)cc2)cc1	inactive
Cc1cc(C(=O)Nc2nnc(C3CC3)s2)c(C)s1	inactive
CCCc1nc2ccccc2c(=O)n1NC(=O)c1c(O)c2ccccc2[nH]c1=O	7.31 µM (active)
Cc1cc(Cl)ccc1OCCCC(=O)NCc1ccncc1	16.4 µM (active)
N=c1n(Cc2ccc(Cl)cc2)c2ccccc2n1CC(O)c1ccco1 (stereo not given)	20.6 µM (active)
O=C(N=C1SC2CS(=O)(=O)CC2N1Cc1ccccc1)c1ccccc1 (stereo not given)	inactive
CCOC(=O)C1CCCN(C(=O)c2cc(-c3cccs3)oc2C)CC1 (stereo not given)	inactive
CCOc1ccc(Cl)cc1-c1cc(C(=O)NCc2cccs2)[nH]n1	inactive
O=C(O)C(c1ccccc1)N1C(=O)/C(=C\c2ccc(-c3cccc(Cl)c3)o2)SC1=S (stereo not given)	inactive
O=C(NC(c1ccco1)c1cc(Cl)c2cccnc2c1O)c1ccccc1 (stereo not given)	inactive
N#Cc1nc(NCc2ccc(Cl)c(Cl)c2)c2ncn(CCCO)c2n1	inactive
O=C(Nc1nnc(C2CC2)s1)c1cc(Cl)sc1Cl	inactive
O=C(OCc1cn([C@@H]2C[C@H](c3ccc(Cl)cc3)N(Cc3cccs3)C[C@H]2O)nn1)c1ccccc1	inactive
CN(C)C(=O)COC(=O)c1cccc(S(=O)(=O)N2CC3(C)CC2CC(C)(C)C3)c1 (stereo not given)	inactive
CN1CCN(c2oc(-c3ccc(COc4ccc(Cl)cc4)o3)nc2C#N)CC1	inactive
